CHT inh: inhibitors of human choline transporter CHT; actives 0.86% (n = 310,000); Q9GZV3; B-score at 10 µM; CHT-expressing cells, membrane potential dye, choline response; stronger effect = lower value;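 active means B-score over 3 SD under the library average, and starting fluorescence ratio not unusually high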;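 further: choline stimulus applied at its EC90 after an EC20 pre-addition; B-score computed on integrated fluorescence ratio after choline addition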
Target sequence (Q9GZV3 whole entry, looked up): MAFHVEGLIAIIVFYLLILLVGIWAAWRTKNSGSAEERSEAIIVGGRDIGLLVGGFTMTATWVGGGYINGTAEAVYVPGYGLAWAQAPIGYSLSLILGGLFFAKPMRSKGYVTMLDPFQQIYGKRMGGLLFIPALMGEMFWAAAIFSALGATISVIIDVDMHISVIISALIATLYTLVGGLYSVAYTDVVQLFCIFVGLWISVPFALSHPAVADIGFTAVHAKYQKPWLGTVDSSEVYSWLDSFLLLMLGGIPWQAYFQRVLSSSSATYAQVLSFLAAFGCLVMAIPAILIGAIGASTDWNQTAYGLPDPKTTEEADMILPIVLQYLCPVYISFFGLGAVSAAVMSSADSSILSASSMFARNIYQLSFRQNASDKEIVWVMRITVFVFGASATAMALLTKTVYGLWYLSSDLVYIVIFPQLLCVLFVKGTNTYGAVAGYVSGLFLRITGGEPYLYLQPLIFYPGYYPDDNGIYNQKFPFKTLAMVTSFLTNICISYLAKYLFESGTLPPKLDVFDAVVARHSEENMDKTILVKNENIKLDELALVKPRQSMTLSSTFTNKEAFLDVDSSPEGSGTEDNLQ
ANO1 block: mouse TMEM16A channel inhibition, primary screen | Q8BHY3 | normalized B-score (activity score, 25-100; higher = stronger inhibition) at 10 µM | HEK293 TMEM16A/YFP iodide influx fluorescence, ionomycin | AID 588511 | actives 1.2% (n = 310,000);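 active means ratio plate-corrected score three or more library SD toward inhibition, starting fluorescence score within five deviations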;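 further: score derived from kinetic fluorescence span divided by baseline fluorescence per well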
CHT allo act: allosteric activators of human choline transporter CHT; Q9GZV3; CHT-expressing cells, membrane potential dye, choline EC20; stronger effect = higher value; LV-AA mutant CHT in HEK293 cells; B-score at 10 µM; actives 0.49% (n = 310,000);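 active means initial fluorescence not abnormally high and integrated response B-score, plate-corrected, over 3 SD above library mean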
ANO1 activ: activators or potentiators of mouse TMEM16A chloride channel. HEK293 TMEM16A/YFP-H148Q/I152L, iodide quench fluorescence; stronger effect = lower value. B-score at 10 µM. actives 0.3% (n = 340,000). AID 623877;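 active means fluorescence-ratio B-score plate-corrected deviation score at least 3 library SD below zero, with starting fluorescence score within 5 deviations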;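 further: channel opened by trigger with iodide after compound preincubation; score built on the fluorescence ratio of max minus min over baseline; more negative score means more quench and so TMEM16A activation or potentiation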
TMEM16A reconf: re-confirmation of mouse TMEM16A chloride channel inhibitors. shares compounds with ANO1 block. HEK293 TMEM16A/YFP-H148Q, iodide quench fluorescence; ionomycin added to raise cell calcium. inhibition, % at 10 µM. actives 39% (n = 2,300). AID 652189;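 active means mean duplicate percent inhibition, scaled so buffer wells are 0 and the reference blocker 100, over three buffer SD above buffer mean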
TMEM16A Ca cntr: counter-screen for TMEM16A inhibitors: effect on calcium mobilization; shares compounds with ANO1 block; TMEM16A/YFP HEK293, Fluo4 calcium mobilization; calcium response (% of ionomycin), % at 10 µM; actives 2% (n = 2,300);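 active means duplicate-averaged calcium signal over 20% of the ionomycin maximum, relative to buffer baseline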;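 further: each well's signal is peak minus trough fluorescence divided by its pre-addition baseline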
Parental YFP cnt: parental YFP-HEK293 iodide quench counter-screen activity; shares compounds with ANO1 block; AID 652233; 2,300 tested, under 10 active; YFP ratio F(max-min)/F0 at 10 µM; ionomycin;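 active means yellow fluorescent protein signal ratio exceeding the buffer control mean by over 5 SD of those controls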;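 further: ratio is mean of duplicate wells from kinetic YFP trace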
ClC-1 inh: selectivity of TMEM16A inhibitors: inhibition of rat ClC-1 chloride channel. shares compounds with ANO1 block. CHO ClC-1-YFP, iodide influx fluorescence quench; iodide control reads 0, buffer control 100. ratio percent, % at 10 µM. 2,300 tested, under 10 active;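 active means duplicate-mean ratio percent above the mean of iodide-only control wells, which defines zero, plus 5 of their SD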;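 further: higher percent means stronger block of ClC-1 iodide influx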
Each line names hits and unclear results; the compound was inactive in the other large screens (follow-up assays come after a bar, where shown). Shown are actives, neighbours in structure and some others; about 2.3% of the full set was active somewhere.

O=C1CCC(C(=O)Nc2ccc([N+](=O)[O-])cc2)N1 (stereo not given)	none (no result: CHT inh, ANO1 block, CHT allo act)
Nc1ccc(C(O)(C(F)(F)F)C(F)(F)F)cc1	none
COc1cc(/C=C2/CCC/C(=C\c3cc(O)c(OC)c(Cl)c3)C2=O)cc(Cl)c1O	none | TMEM16A reconf inactive | TMEM16A Ca cntr inactive | Parental YFP cnt inactive | ClC-1 inh inactive
COc1ccc(C(=O)N/N=C/c2ccc(N(C)c3ccccc3)cc2)cc1	ANO1 block 25 | TMEM16A reconf inactive | TMEM16A Ca cntr inactive | Parental YFP cnt inactive | ClC-1 inh inactive
Cc1ccc(NC2CCCCC2NS(=O)(=O)c2ccc(Cl)cc2)cc1 (stereo not given)	none
COc1ccc(CNC(=O)C(C)OC(=O)CN2C(=O)COc3ccccc32)cc1 (stereo not given)	none
c1ccc(-c2cc3ccccc3[nH]2)cc1	none
CCN(CC(=O)Nc1ccc(C)c(S(=O)(=O)N2CCOCC2)c1)Cc1ccccc1	none
Cc1ccc(NC(=O)C(NC2CCCc3ccccc32)c2ccccc2)cc1Cl (stereo not given)	none
COc1ccc(NC(=O)COC(=O)c2cc(Cl)ccc2O)cc1S(=O)(=O)N1CCCCC1	none (no result: CHT inh, ANO1 block, CHT allo act)
CCc1ccccc1N(CC)C(=O)CCc1nc(-c2ccc(C)cc2)no1	ANO1 block 100 | TMEM16A reconf 30% | TMEM16A Ca cntr inactive | Parental YFP cnt inactive | ClC-1 inh inactive
CCOC(=O)c1ccc(NC(=O)C2CCCN(S(=O)(=O)c3ccc(F)cc3)C2)cc1 (stereo not given)	ANO1 block 25 | TMEM16A reconf 18% | TMEM16A Ca cntr inactive | Parental YFP cnt inactive | ClC-1 inh inactive
CN1Cc2sc(NC(=S)NC(=O)c3ccccc3)c(C#N)c2CC1(C)C	none
Cc1cc(C)c(C)c(S(=O)(=O)N[C@@H](C)C(=O)OCC(=O)NC2CCCC(C)C2C)c1C (stereo not given in full)	none (no result: CHT inh, ANO1 block, CHT allo act)
COc1ccccc1C(=O)NC(=O)Nc1nc(-c2ccccc2)cc(C(F)(F)F)n1	ANO1 block 25 | TMEM16A reconf inactive | TMEM16A Ca cntr inactive | Parental YFP cnt inactive | ClC-1 inh inactive
COc1ccc(C(=O)NCC(c2ccco2)N(C)C)cc1S(=O)(=O)NCc1ccc(Cl)cc1 (stereo not given)	none (no result: CHT inh, ANO1 block, CHT allo act)
CC(=O)c1ccc2c(c1)N(CCCN(C)C)c1ccccc1S2	none (no result: CHT inh, ANO1 block, CHT allo act)
C#CCOCCOCCOCCNc1nc(N2CCN(C(=O)CCCCCCCCCCNC(=O)[C@@H](CCSC)n3cc(CCO)nn3)CC2)nc(N2CCN(C(=O)CCCCCCCCCCNC(=O)[C@H](CO)n3cc(CCCCCN)nn3)CC2)n1	none
O=C(NCc1ccncc1)c1nc(-c2ccc(C(F)(F)F)cc2)no1	ANO1 block 25 | TMEM16A reconf 18.5% | TMEM16A Ca cntr inactive | Parental YFP cnt inactive | ClC-1 inh inactive
CC(=O)c1ccc(NC(=O)Nc2cccc(Cl)c2)cc1	ANO1 block 25 | TMEM16A reconf 54% | TMEM16A Ca cntr inactive | Parental YFP cnt inactive | ClC-1 inh inactive
O=[N+]([O-])c1cccc(S(=O)(=O)NCc2ccncc2)c1	none
COc1ccc(S(=O)(=O)n2nc(-c3cc(OC)c(OC)c(OC)c3)cc2N)cc1OC	none
Cc1cccc(Cn2c(Sc3nc(C)cs3)nc3c2c(=O)[nH]c(=O)n3C)c1	ANO1 block 100 | TMEM16A reconf inactive | TMEM16A Ca cntr inactive | Parental YFP cnt inactive | ClC-1 inh inactive
CCOC(=O)c1ccc(NC(=O)CCc2ccc(CC)o2)cc1	ANO1 block 100 | TMEM16A reconf inactive | TMEM16A Ca cntr inactive | Parental YFP cnt inactive | ClC-1 inh inactive
O=c1[nH]c2ccccc2nc1/C=C/c1ccc(F)cc1	none | TMEM16A reconf inactive | TMEM16A Ca cntr inactive | Parental YFP cnt inactive | ClC-1 inh inactive
COc1ccn(C2CCCCO2)c(=O)n1 (stereo not given)	none (no result: CHT inh, ANO1 block, CHT allo act)
CC(c1ccco1)N(C(=O)CSc1ccc(Br)cc1)c1ccccn1 (stereo not given)	ANO1 block 100 | TMEM16A reconf 17.5% | TMEM16A Ca cntr inactive | Parental YFP cnt inactive | ClC-1 inh inactive
Clc1ccc(CSc2nccn2Cc2ccccc2)cc1	ANO1 block 100 | TMEM16A reconf 44.0% | TMEM16A Ca cntr inactive | Parental YFP cnt inactive | ClC-1 inh inactive
CCCCOC(=O)C1Cc2ccccc2C(=O)O1 (stereo not given)	ANO1 block 100 | TMEM16A reconf inactive | TMEM16A Ca cntr inactive | Parental YFP cnt inactive | ClC-1 inh inactive
Cc1ccc(NC(=O)COC(=O)CCc2c[nH]c3ccccc23)c(C)c1	none (no result: CHT inh, ANO1 block, CHT allo act)
COc1ccc(NC(=O)c2cc(-c3cccnc3)nc3ccc(C)cc23)cc1OC	none (no result: CHT inh, ANO1 block, CHT allo act)
O=C1CC(C(=O)Nc2ccccc2)N=C(N2CCCCC2)N1 (stereo not given)	none | TMEM16A reconf inactive | TMEM16A Ca cntr inactive | Parental YFP cnt inactive | ClC-1 inh inactive
COc1cccc(CN(C)C(=O)CN2C(=O)NC(c3ccccc3)(c3ccccc3)C2=O)c1OC	none (no result: CHT inh, ANO1 block, CHT allo act)
N#Cc1nc(-c2ccccc2Cl)oc1N1CCCCC1	ANO1 block 25 | TMEM16A reconf inactive | TMEM16A Ca cntr inactive | Parental YFP cnt inactive | ClC-1 inh inactive
S=C(NCCc1ccccc1)Nc1ccc(N2CCCCC2)cc1	none (no result: ANO1 activ) | TMEM16A reconf inactive | TMEM16A Ca cntr inactive | Parental YFP cnt inactive | ClC-1 inh inactive
Cn1c(CSc2ccccc2)c(C#N)c2ccccc21	none
O=C(Cc1coc2ccc3ccccc3c12)NCc1ccccc1	ANO1 block 100 | TMEM16A reconf inactive | TMEM16A Ca cntr inactive | Parental YFP cnt inactive | ClC-1 inh inactive
O=C(Nc1cccc(S(=O)(=O)N2CCCCC2)c1)Nc1ccc(Cl)cc1Cl	ANO1 block 100 | TMEM16A reconf inactive | TMEM16A Ca cntr inactive | Parental YFP cnt inactive | ClC-1 inh inactive
CC(C)CSc1nc(N2CCOCC2)c2c(c1C#N)CC(C)(C)SC2	none | TMEM16A reconf 22% | TMEM16A Ca cntr inactive | Parental YFP cnt inactive | ClC-1 inh inactive
COc1ccc(S(=O)(=O)N(C)C[C@H]2Oc3ccc(NC(=O)Cc4cn(C)c5ccccc45)cc3C(=O)N([C@@H](C)CO)C[C@@H]2C)cc1	none (no result: CHT inh, ANO1 block, CHT allo act)
O=C(OCC(=O)N1CCOCC1)c1cc(=O)[nH]c2ccccc12	none (no result: CHT inh, ANO1 block, CHT allo act)
Cc1ccc(NC(NC(=O)c2cccs2)C(Cl)(Cl)Cl)cc1C (stereo not given)	ANO1 block 100 | TMEM16A reconf 28.5% | TMEM16A Ca cntr inactive | Parental YFP cnt inactive | ClC-1 inh inactive
O=C(C[n+]1cccc2ccccc21)c1ccccc1	none
CCC(C)c1ccccc1N1CC(C(=O)Nc2ccc(S(=O)(=O)N3CCOCC3)cc2)CC1=O (stereo not given)	none
CCSc1ccccc1C(=O)N1CCC2(CC1)CC(=O)c1ccccc1O2	none
OC(COc1ccc2ccccc2c1Br)Cn1ccnc1 (stereo not given)	ANO1 block 25 | TMEM16A reconf inactive | TMEM16A Ca cntr inactive | Parental YFP cnt inactive | ClC-1 inh inactive
COc1cccc(C(=O)/C(C#N)=N/Nc2cccc(-c3ccnc(C)n3)c2)c1	ANO1 block 100 | TMEM16A reconf inactive | TMEM16A Ca cntr inactive | Parental YFP cnt inactive | ClC-1 inh inactive

High-throughput results as filed in PubChem.
